The values below come from PubChem BioAssay.

Assay [1] in a line: resazurin metabolic signal in HepG2 cells – cell-based, resazurin fluorescence, 24 h, PK04 Diversity Set, profiling panel (AID 1172). Also: test concentration not given here. To be noted: HepG2 viability, higher = more signal. On the technique in general: The colour change of resazurin is a common sign of viable cells or microbes.
A short description of assay [2]: budding yeast growth changes without added modifier – OD600, strain BY4716, 24 h, basal condition, primary screen (AID 1173). The conditions noted are these: S. cerevisiae BY4716 growth, OD600, 24 h; higher = more signal, called active from +8 up or from −8 down.
A short description of assay [3]: viability profiling in MM1S myeloma cells – cell-based, resazurin fluorescence, basal, 24 h, PK04 Diversity Set, profiling panel (AID 1174).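 Also: MM1S multiple myeloma cell line; test concentration not given here.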 To be noted: higher = more signal, called active from +8 up or from −8 down.
In assay [4] the target is Dihydroorotate dehydrogenase (quinone), mitochondrial (Plasmodium falciparum (isolate 3D7)) (UniProt Q08210). Briefly: inhibition of P. falciparum DHODH – biochemical, C-terminal His tag, absorbance 600 nm, primary screen (AID 1175).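 Also: recombinant parasite enzyme with a five histidine tag at its C terminus; test concentration not given here.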 To be noted: PfDHODH enzyme, DCIP absorbance 600 nm; higher = more signal, called active from +8 up or from −8 down.
A short description of assay [5]: inhibition of PAO1 biofilm formation – strain PAO1, LB-PBS medium, absorbance 600 nm, primary screen (AID 1176). Also: test concentration not given here. The conditions noted are these: P. aeruginosa PAO1 growth/biofilm, A600, 12 h; higher = more signal.
A short description of assay [6]: growth modulation of vineyard yeast isolate – strain RM11-1a, OD600, basal, 24 h, primary screen (AID 1177).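 Also: cultures grown under basal conditions with no added stressor; test concentration not given here.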 The conditions noted are these: S. cerevisiae RM11-1a growth, OD600, 24 h; higher = more signal, called active from +8 up or from −8 down.
The nature of assay [7]: growth of efflux-deficient E. coli DRC39 – strain DRC39, OD650, 24 h, E. coli filamentation inducers, primary screen (AID 1178).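 Also: growth measured as culture turbidity by optical density at 650 nm; test concentration not given here.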 To be noted: E. coli DRC39 acrAB, higher = more signal, called active from +8 up or from −8 down.
Assay [8] in a line: growth of efflux-deficient E. coli DRC39 – strain DRC39, OD650, 48 h, E. coli filamentation inducers, primary screen (AID 1179).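 Also: screen aims at cell division blockers that make cells filament.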 To be noted: E. coli DRC39 delta-acrAB growth, higher = more signal, called active from +8 up or from −8 down.
Assay [9] is described as follows: viability profiling in RPMI8226 myeloma cells – cell-based, resazurin fluorescence, basal, 24 h, PK04 Diversity Set, profiling panel (AID 1180).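 Also: RPMI8826 multiple myeloma cell line at 5000 cells per well; test concentration not given here.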 To be noted: higher = more signal.
Assay [10] has as its target E3 ubiquitin-protein ligase XIAP (Homo sapiens) (UniProt P98170). Kind of assay: small molecules binding XIAP protein – biophysical, small-molecule microarray, fluorescence 635 nm, primary screen (AID 1181).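 Also: score merges 667 nm emission and signal to noise over triplicate slides.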 The conditions noted are these: higher = more signal.

The structures appear in SMILES notation. The source made the active and inactive calls. Unless noted, no rule for the calls is given here.

E3 ubiquitin-protein ligase XIAP (Homo sapiens), sequence (P98170 whole entry, looked up): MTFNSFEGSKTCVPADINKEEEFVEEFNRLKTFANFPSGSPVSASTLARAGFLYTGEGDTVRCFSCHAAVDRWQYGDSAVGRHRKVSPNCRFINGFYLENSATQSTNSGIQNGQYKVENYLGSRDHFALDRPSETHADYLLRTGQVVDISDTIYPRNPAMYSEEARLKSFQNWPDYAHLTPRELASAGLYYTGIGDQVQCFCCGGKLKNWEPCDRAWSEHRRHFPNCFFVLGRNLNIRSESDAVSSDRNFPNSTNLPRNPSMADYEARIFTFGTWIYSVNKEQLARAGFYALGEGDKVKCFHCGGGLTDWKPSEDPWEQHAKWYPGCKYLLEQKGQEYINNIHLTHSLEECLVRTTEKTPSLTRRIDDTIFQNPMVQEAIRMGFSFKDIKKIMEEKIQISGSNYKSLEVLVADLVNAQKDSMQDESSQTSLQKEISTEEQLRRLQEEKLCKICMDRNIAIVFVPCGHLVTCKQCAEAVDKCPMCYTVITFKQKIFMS
Dihydroorotate dehydrogenase (quinone), mitochondrial (Plasmodium falciparum (isolate 3D7)), sequence (Q08210 whole entry, looked up): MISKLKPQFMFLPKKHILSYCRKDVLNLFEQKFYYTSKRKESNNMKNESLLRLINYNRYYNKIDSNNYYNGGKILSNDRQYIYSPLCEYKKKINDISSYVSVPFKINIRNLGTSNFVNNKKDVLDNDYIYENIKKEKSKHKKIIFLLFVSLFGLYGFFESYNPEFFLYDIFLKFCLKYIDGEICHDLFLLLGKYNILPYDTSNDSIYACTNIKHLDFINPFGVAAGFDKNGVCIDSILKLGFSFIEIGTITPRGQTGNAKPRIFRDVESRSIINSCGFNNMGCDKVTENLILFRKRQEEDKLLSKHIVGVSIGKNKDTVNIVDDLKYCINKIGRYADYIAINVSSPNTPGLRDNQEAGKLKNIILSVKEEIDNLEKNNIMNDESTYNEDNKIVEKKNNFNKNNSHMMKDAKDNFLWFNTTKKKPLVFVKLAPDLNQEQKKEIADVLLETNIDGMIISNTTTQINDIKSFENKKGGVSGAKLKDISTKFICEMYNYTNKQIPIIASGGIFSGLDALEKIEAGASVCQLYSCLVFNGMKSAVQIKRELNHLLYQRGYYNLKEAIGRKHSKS

Consider `CC(C)(C)N1CC=CC23O[C@@H]4C=CCOC(=O)[C@@H]4[C@H]2C(=O)N(CCCO)[C@@H]3C1=O` (stereo not given in full), for which the z-score in [1] is -0.922; in [2] it was 0.114 (inactive); in assay [3] it was -1.27 (inactive); in assay [5], -0.317 (inactive); in [6] it was 0.297 (inactive); in [7], -1.04 (inactive). The results for the z-score in assay [8] and in assay [9] were -0.955 (inactive) and -0.808, respectively. For the same compound, the composite z-score in assay [4] was -0.257 (inactive); in assay [10], 0.55.
On to `CC(C)(C)OC(=O)CC[C@]1(C(=O)O)N=C(c2ccc(OCCCO)cc2)O[C@H]1c1ccccc1CN=[N+]=[N-]`, for which the z-score in assay [1] was 0.706; in [2], -0.0245 (inactive); in assay [3], 0.444 (inactive); in [5], -0.788 (inactive); in assay [6], -0.165 (inactive); in assay [7] it was 0.184 (inactive). Moreover, the z-score is 1.25 (inactive) in [8] and 0.925 in [9]. Moreover, the values for the composite z-score in assay [4] and in [10] were 0.209 (inactive) and -0.204, respectively.
Take `CN1C2C=C(CCCO)C(C3C(=O)N(C(N)=O)C(=O)C32)C1c1cccs1` (stereo not given): the z-score was -1 in assay [1]; 0.53 (inactive) in assay [2]; -0.135 (inactive) in [3]; -0.329 (inactive) in assay [5]; 1.37 (inactive) in assay [6]; -0.967 (inactive) in assay [7]. Further, the results for the z-score in assay [8] and in [9] were -0.837 (inactive) and -0.69, respectively. In addition, the composite z-score in assay [4] was 0.837 (inactive); in [10], 3.82.
In the case of `COC(=O)[C@@]1(Cc2ccccc2)[C@H]2c3cc(C(=O)N4CCCC4)n(Cc4cc(F)cc5c4OCOC5)c3C[C@H]2CN1C(=O)c1ccccc1`, the z-score in assay [1] was -0.0185; in assay [2], 0.978 (inactive); in [3] it was -0.523 (inactive); in assay [5], 0.122 (inactive); in [6], -0.0989 (inactive); in assay [7], -0.599 (inactive). Also, the z-score in assay [8] was -0.37 (inactive); in assay [9] it was -0.312. Also, the composite z-score in [4] is -0.354 (inactive); in assay [10], 0.392.
Take `CC1CC/C=C\[C@H]2OC34C=CCN(c5ccc6ccccc6c5)C(=O)[C@H]3N(C(CO)C(C)C)C(=O)[C@@H]4C2C(=O)O1` (stereo not given in full): the z-score was -0.452 in assay [1]; -0.0979 (inactive) in assay [2]; -0.241 (inactive) in [3]; -0.332 (inactive) in assay [5]; -0.319 (inactive) in assay [6]; 0.0932 (inactive) in [7]. Also, the values for the z-score in [8] and in assay [9] were 0.154 (inactive) and -0.315, respectively. Also, the composite z-score is -2.17 (inactive) in assay [4] and 0.558 in assay [10].
As to `CC(C)CCC[C@@H](C)[C@H]1CC[C@@]2(C)C3=C(CC[C@]12C)[C@@]1(C)CC[C@H](OC(=O)c2ccc(Br)cc2)C(C)(C)C1CC3` (stereo not given in full), the z-score in [1] is 1.05; in [2], -0.149 (inactive); in [3], 0.345 (inactive); in [5] it was 0.0694 (inactive); in assay [6] it was -1.7 (inactive); in assay [7] it was 0.998 (inactive). Besides, the z-score is 1.07 (inactive) in [8] and 0.766 in assay [9]. Besides, the composite z-score in assay [4] is -1.4 (inactive); in assay [10] it was 0.0223.
On to `CC(C)CN1C(=O)[C@@]2(c3ccc([N+](=O)[O-])cc3)CC(=O)N(CC34CC5CC(CC(C5)C3)C4)[C@@H]2c2ccc(CO)cc21`, for which the z-score was -1.64 in assay [1]; -0.22 (inactive) in [2]; 0.113 (inactive) in assay [3]; 0.146 (inactive) in assay [5]; -0.855 (inactive) in [6]; 0.197 (inactive) in assay [7]. Besides, the z-score in [8] was -0.213 (inactive); in assay [9], 0.248. For the same compound, the composite z-score is -4.84 (inactive) in assay [4] and -0.289 in assay [10].
Consider `C[C@H]1ON(c2ccc(C(=O)OC(C)(C)C)cc2)[C@@H](c2ccc(O)cc2)[C@@H]1C(=O)N1C(=O)OC[C@@H]1c1ccccc1`, for which the z-score in assay [1] was -0.319; in assay [2], -0.407 (inactive); in [3], -0.263 (inactive); in assay [5] it was 0.294 (inactive); in assay [6], 0.759 (inactive); in assay [7] it was -0.563 (inactive). Besides, the values for the z-score in [8] and in assay [9] were -0.148 (inactive) and -0.782, respectively. The composite z-score in assay [4] was 0.314 (inactive); in assay [10], 0.0029.
In the case of `O=c1cccc(-c2ccc(C(F)(F)F)cc2)o1`, the z-score is -0.0559 in assay [1]; -9.38 (active) in assay [2]; 0.0889 (inactive) in [3]; 0.0767 (inactive) in [5]; -0.962 (inactive) in assay [6]; -0.865 (inactive) in assay [7]. In addition, the z-score is -0.325 (inactive) in assay [8] and 0.263 in assay [9]. Also, the composite z-score in assay [4] was -0.723 (inactive); in [10] it was 0.0535.
For the compound `O=C1O[C@@H](c2ccccc2)[C@@H](c2ccccc2)N2[C@@H](c3ccccc3OCCO)[C@]3(C(=O)Nc4ccccc43)[C@@H](C(=O)NC[C@H](O)c3ccccc3)[C@H]12`, the z-score in [1] is -1.03; in [2], 0.587 (inactive); in [3], -6.16 (inactive); in [5], 2.05 (inactive); in [6] it was 3.08 (inactive); in assay [7], -0.0586 (inactive). Besides, the results for the z-score in assay [8] and in assay [9] were 0.495 (inactive) and -6.99, respectively. The values for the composite z-score in assay [4] and in assay [10] were 1.65 (inactive) and 0.311, respectively.
As for `COC(=O)C1(Cc2ccccc2)C=C2C(=C(C(C)C)C(=O)C2C)CN1` (stereo not given), the z-score in [1] was -0.88; in assay [2], 0.736 (inactive); in assay [3], -2.2 (inactive); in assay [5], 1.35 (inactive); in assay [6] it was 0.905 (inactive); in assay [7], -0.999 (inactive). Moreover, the values for the z-score in assay [8] and in assay [9] were -0.927 (inactive) and -1.59, respectively. The figures for the composite z-score in [4] and in [10] were -1.72 (inactive) and 0.0493, respectively.
In the case of `COCC(=C=CC[C@H](O)c1cccc(OCCO)c1)C[C@H](O)c1ccccn1`, the z-score in assay [1] is 1.51; in assay [2], 1.65 (inactive); in assay [3], 0.959 (inactive); in assay [5], 0.437 (inactive); in [6] it was 1.07 (inactive); in [7], 1.38 (inactive). Also, the z-score in assay [8] is 1.23 (inactive); in [9] it was 1.66. Besides, the composite z-score was -0.672 (inactive) in assay [4] and -0.0453 in assay [10].
For the compound `C=CCOC(=O)[C@H]1[C@@H]2C(=O)O[C@@H](c3ccccc3)[C@@H](c3ccccc3)N2[C@@H](c2ccc(OCCOC(=O)[C@H]3C[C@H]4C(=O)N[C@@H](CCCC[N+](C)(C)C)C(=O)N4[C@H]3c3cccc(OCCO)c3)cc2)[C@]12C(=O)Nc1ccc(I)cc12`, the z-score is -0.346 in assay [1]; 1.44 (inactive) in assay [2]; -0.0145 (inactive) in [3]; 4.03 (inactive) in assay [5]; 2.44 (inactive) in assay [6]; 0.186 (inactive) in assay [7]. The figures for the z-score in assay [8] and in assay [9] were 0.57 (inactive) and 0.208, respectively. The composite z-score is -2.44 (inactive) in assay [4] and -0.0373 in assay [10].
